Results published in PubChem BioAssay (Tox21).
“And” between values parts separate entries of the source, which are not always exact repeats. Equal values may be shown once. Results filed as inconclusive are left out. A call without a number means that no potency is given here. Some compounds were tested as several samples or in several runs, with calls that do not always agree. The source made the active and inactive calls. Unless noted, calls follow the shape of the dose curve; as a rule, active = well fitted curve in the direction sought with a large enough effect in the repeat runs; inconclusive = weak or mixed curves; inactive = no such curve, though single readings can be large; an effect the other way counts as inactive or inconclusive.

Columns and labels:
[1] = qHTS assay to identify small molecule agonists of the androgen receptor (AR) signaling pathway in the presence of an antagonist - cell viability counter screen (AID 1259379); also: nearly all actives have a fitted effect of over 25% in size; also: potency is read from the fitted curve at half-maximal effect
Procedure, shortened: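 MDA-kb2 cells (MMTV-luciferase, AR/GR), 3,000/well, 5 h attachment, then 3.0 µM nilutamide (final) and compounds at 15 concentrations. Viability by CellTiter-Fluor fluorescence after 16 h at 37 °C, 0% CO2, in the reporter wells.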

[2] = qHTS assay to identify small molecule agonists of the estrogen receptor beta (ER-beta) signaling pathway - cell viability counter screen (AID 1259380); also: nearly all actives have a fitted effect of over 30% in size; also: potency is read from the fitted curve at half-maximal effect
Procedure, shortened: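 ER-beta-UAS-bla HEK293T cells in medium with 2% charcoal-stripped FBS, pre-incubated 6 hr, then treated 16 hr at 37C. Cytotoxicity read in the same wells by CellTiter-Glo luminescence after 30 min at room temperature.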

[3] = qHTS assay to identify small molecule antagonists of the estrogen receptor beta (ER-beta) signaling pathway - cell viability counter screen (AID 1259382); also: nearly all actives have a fitted effect of over 55% in size; also: potency is read from the fitted curve at half-maximal effect
Procedure, shortened: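 ER-beta-UAS-bla HEK293T cells in 2% charcoal-stripped FBS medium, treated with compound plus 1 nM 17-beta-estradiol for 16 h at 37C. Viability read by CellTiter-Glo luminescence after 30 min at room temperature in the same wells.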

[4] = qHTS assay to identify small molecule agonists of the estrogen receptor alpha (ER-alpha) signaling pathway in the presence of an antagonist - cell viability counter screen (AID 1259386);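 also: cells exposed to compounds for 22 h at 37 °C before the viability read; nearly all actives have a fitted effect of over 30% in size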; also: potency is read from the fitted curve at half-maximal effect
Procedure, shortened: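 Cell viability in VM7Luc4E2 cells (endogenous full-length ER-alpha) measured by CellTiter-Fluor fluorescence in the same wells as the luciferase screen. Cells pre-cultured 5 days in charcoal-stripped serum, then treated 22 h with compounds at 15 concentrations plus 10.0nM ICI-182,780.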

[5] = molecular target: Progesterone receptor (Homo sapiens) (UniProt P06401); assay: qHTS assay to identify small molecule agonists of the progesterone receptor (PR) signaling pathway (AID 1346784; calls by dose curve; also: nearly all actives have a fitted effect of over 30% in size)
Sequence of Progesterone receptor (Homo sapiens) (P06401 whole entry, looked up): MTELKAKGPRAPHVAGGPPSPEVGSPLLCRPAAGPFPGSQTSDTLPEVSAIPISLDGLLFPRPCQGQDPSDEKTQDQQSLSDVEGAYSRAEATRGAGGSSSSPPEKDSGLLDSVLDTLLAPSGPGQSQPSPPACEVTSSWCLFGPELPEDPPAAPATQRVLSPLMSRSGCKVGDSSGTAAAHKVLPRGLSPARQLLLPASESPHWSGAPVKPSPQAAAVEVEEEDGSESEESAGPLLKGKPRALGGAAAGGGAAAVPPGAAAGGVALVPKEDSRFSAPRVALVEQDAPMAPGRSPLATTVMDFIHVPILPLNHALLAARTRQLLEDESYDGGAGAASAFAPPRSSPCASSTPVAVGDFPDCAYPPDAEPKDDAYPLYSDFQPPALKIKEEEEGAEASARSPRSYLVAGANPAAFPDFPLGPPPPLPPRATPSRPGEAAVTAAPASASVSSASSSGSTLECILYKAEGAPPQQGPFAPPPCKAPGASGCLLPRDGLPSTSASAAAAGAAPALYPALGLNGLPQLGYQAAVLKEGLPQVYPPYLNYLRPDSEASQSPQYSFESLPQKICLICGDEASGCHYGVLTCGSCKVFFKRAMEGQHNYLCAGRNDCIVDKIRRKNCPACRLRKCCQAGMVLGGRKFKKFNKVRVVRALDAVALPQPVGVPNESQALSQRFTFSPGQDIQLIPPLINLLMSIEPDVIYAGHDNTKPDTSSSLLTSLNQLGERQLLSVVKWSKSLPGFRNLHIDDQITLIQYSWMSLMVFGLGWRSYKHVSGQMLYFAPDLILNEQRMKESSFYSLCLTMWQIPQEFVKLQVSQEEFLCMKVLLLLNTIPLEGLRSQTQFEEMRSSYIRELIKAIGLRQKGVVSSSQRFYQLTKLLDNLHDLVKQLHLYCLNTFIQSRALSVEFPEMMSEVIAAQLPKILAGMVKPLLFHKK
Procedure, shortened: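 PR-UAS-bla HEK 293T cells (beta-lactamase reporter under UAS) in 2% charcoal-stripped FBS, dosed with 23 nL compound after 6 hr, incubated 16hr at 37C. LiveBLAzer B/G FRET substrate added, fluorescence read after 2 hours.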

[6] = molecular target: Progesterone receptor (Homo sapiens) (UniProt P06401); assay: qHTS assay to identify small molecule antagonists of the progesterone receptor (PR) signaling pathway (AID 1346795; active = well fitted inhibition curve with a large enough effect in the signal ratio in the repeat runs, not every such curve was filed as active; the % refers to the signal ratio; also: potency is read from the fitted curve at half-maximal effect)
Procedure, shortened: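 PR-UAS-bla HEK293T cells with beta-lactamase reporter under UAS control, in 2% charcoal-stripped FBS, treated with compounds plus 1 nM promegestone (R5020, final) for 16 hr at 37C. Read-out: FRET beta-lactamase substrate fluorescence after 2 hr at room temperature.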

[7] = qHTS assay to identify small molecule antagonists of the progesterone receptor (PR) signaling pathway - cell viability counter screen (AID 1346798); also: nearly all actives have a fitted effect of over 50% in size; also: potency is read from the fitted curve at half-maximal effect
Procedure, shortened: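 PR-UAS-bla HEK293T cells, 3,000/well in 2% charcoal-stripped FBS medium, dosed with compounds plus R5020 agonist and incubated 16 h at 37C. Viability then measured in the same wells by CellTiter-Glo luminescence after 30 min at RT.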

[8] = qHTS assay to identify small molecule agonists of the progesterone receptor (PR) signaling pathway - cell viability counter screen (AID 1346799; calls by dose curve; also: nearly all actives have a fitted effect of over 45% in size; also: potency is read from the fitted curve at half-maximal effect)
Procedure, shortened: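 Counter screen in the PR-UAS-bla HEK293T wells (2% charcoal-stripped FBS, 16 h compound exposure at 37 C) after the bla read. CellTiter-Glo added, 30 min at room temperature, luminescence read as cell viability.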

[9] = qHTS assay to identify small molecule antagonists of the TGF-beta/Smad signaling pathway - cell viability counter screen (AID 1346824); also: nearly all actives have a fitted effect of over 50% in size; also: potency is read from the fitted curve at half-maximal effect
Procedure, shortened: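 SBE-bla HEK 293T cells were plated overnight at 37 C, then given compounds in DMSO plus TGF-beta1 (added as 0.25 ng/mL solution) for 5 hr. After the bla read, CellTiter-Glo was added to the same wells and luminescence read after 30 min at room temperature.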

[10] = qHTS assay to identify small molecule agonists of the TGF-beta/Smad signaling pathway - cell viability counter screen (AID 1346829); also: nearly all actives have a fitted effect of over 45% in size; also: potency is read from the fitted curve at half-maximal effect
Procedure, shortened: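 CellTiter-Glo luminescence readout; SBE-bla HEK 293T cells, overnight plating, compound 5 hr at 37 C/5% CO2, then bla substrate 2 hr RT, then CellTiter-Glo 30 min RT.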

[11] = molecular target: Thyrotropin-releasing hormone receptor (Homo sapiens) (UniProt P34981); assay: qHTS assay to identify small molecule antagonists of the thyrotropin-releasing hormone receptor (TRHR) signaling pathway (AID 1346877; active = well fitted inhibition curve with a large enough effect in the repeat runs, not every such curve was filed as active; also: potency is read from the fitted curve at half-maximal effect)
Sequence of Thyrotropin-releasing hormone receptor (Homo sapiens) (P34981 whole entry, looked up): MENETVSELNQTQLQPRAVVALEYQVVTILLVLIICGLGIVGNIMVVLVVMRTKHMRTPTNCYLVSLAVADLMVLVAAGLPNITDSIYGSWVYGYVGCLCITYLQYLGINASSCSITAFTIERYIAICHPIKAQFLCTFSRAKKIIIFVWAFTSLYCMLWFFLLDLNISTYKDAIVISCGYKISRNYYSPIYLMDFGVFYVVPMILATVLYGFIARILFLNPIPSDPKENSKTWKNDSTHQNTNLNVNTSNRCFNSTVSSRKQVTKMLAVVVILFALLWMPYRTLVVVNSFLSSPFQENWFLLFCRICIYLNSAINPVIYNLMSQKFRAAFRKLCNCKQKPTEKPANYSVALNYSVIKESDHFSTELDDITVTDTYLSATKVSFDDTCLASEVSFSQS
Procedure, shortened: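 TRHR-expressing HEK293 cells loaded with calcium dye for 2 h at 37 C; compounds pre-incubated 5 min at room temperature before TRH challenge at 1 nM final. Intracellular calcium fluorescence read kinetically for 3 min; 15 concentrations in triplicate.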

[12] = molecular target: Thyrotropin-releasing hormone receptor (Homo sapiens) (UniProt P34981); assay: qHTS assay to identify small molecule agonists of the thyrotropin-releasing hormone receptor (TRHR) signaling pathway (AID 1346891; calls by dose curve; also: potency is read from the fitted curve at half-maximal effect; as to activation: series mostly up to about 58 µM)
Procedure, shortened: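 HEK293 cells expressing TRHR plated 18 h at 37 C/5% CO2, calcium dye-loaded 2 h at 37 C, then compound added (agonist mode); kinetic calcium fluorescence read 3 min at 1 s intervals; 15 concentrations in triplicate.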

[13] = Human pregnane X receptor (PXR) small molecule agonists, qHTS cell viability counter screen (AID 1346977); also: nearly all actives have a fitted effect of over 50% in size; also: potency is read from the fitted curve at half-maximal effect
Procedure, shortened: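 PXR-Luc HepG2 cells (2,000/well, 5% charcoal-stripped FBS) preincubated 5 hr, then exposed to compounds 24 hr at 37 C. Viability read in the same wells by CellTiter-Fluor fluorescence, reagent added at 23 hr, 1 hr incubation.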

[14] = molecular target: Androgen receptor (Homo sapiens) (UniProt P10275); assay: qHTS assay to identify small molecule agonists of the androgen receptor (AR) signaling pathway in the presence of an antagonist (AID 1259381; calls by dose curve; also: nearly all actives have a fitted effect of over 15% in size)
Sequence of Androgen receptor (Homo sapiens) (P10275 whole entry, looked up): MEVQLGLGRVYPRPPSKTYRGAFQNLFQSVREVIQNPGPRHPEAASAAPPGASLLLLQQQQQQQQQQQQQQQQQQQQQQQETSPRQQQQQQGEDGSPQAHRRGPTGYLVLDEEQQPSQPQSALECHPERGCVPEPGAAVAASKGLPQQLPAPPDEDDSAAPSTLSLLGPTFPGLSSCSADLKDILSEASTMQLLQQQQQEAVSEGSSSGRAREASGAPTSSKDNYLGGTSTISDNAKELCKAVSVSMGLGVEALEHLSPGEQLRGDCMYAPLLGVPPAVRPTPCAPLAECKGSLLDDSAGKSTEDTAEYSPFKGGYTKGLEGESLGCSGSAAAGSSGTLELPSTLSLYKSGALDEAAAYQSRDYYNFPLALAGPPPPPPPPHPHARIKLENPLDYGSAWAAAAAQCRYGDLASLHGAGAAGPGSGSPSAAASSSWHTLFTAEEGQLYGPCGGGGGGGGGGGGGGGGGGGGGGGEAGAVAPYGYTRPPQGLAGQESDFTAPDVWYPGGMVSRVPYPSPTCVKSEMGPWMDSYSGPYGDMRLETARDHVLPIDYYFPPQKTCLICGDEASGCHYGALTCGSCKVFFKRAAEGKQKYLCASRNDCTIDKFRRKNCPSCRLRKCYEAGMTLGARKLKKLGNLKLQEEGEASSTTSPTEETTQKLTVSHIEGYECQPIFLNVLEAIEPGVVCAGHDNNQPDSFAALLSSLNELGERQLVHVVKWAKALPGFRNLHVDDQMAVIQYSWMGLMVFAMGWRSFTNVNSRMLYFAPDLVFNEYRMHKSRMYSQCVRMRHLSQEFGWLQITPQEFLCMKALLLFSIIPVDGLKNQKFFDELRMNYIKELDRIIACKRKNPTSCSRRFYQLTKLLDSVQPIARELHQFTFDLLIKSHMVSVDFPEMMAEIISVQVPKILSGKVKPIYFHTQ
Procedure, shortened: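 MDA-kb2 cells carrying MMTV-luciferase (AR/GR responsive), 3,000 cells/well, co-treated with 3.0 uM nilutamide final. Compounds at 15 concentrations, 16 hr at 37C without CO2. Luciferase luminescence read after 30 min with ONE-Glo.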

[15] = molecular target: Estrogen receptor (Homo sapiens) (UniProt P03372); assay: qHTS assay to identify small molecule agonists of the estrogen receptor alpha (ER-alpha) signaling pathway in the presence of an antagonist (AID 1259383; calls by dose curve; also: nearly all actives have a fitted effect of over 15% in size; also: potency is read from the fitted curve at half-maximal effect; as to activation: top concentration of the series differs between compounds)
Sequence of Estrogen receptor (Homo sapiens) (P03372 whole entry, looked up): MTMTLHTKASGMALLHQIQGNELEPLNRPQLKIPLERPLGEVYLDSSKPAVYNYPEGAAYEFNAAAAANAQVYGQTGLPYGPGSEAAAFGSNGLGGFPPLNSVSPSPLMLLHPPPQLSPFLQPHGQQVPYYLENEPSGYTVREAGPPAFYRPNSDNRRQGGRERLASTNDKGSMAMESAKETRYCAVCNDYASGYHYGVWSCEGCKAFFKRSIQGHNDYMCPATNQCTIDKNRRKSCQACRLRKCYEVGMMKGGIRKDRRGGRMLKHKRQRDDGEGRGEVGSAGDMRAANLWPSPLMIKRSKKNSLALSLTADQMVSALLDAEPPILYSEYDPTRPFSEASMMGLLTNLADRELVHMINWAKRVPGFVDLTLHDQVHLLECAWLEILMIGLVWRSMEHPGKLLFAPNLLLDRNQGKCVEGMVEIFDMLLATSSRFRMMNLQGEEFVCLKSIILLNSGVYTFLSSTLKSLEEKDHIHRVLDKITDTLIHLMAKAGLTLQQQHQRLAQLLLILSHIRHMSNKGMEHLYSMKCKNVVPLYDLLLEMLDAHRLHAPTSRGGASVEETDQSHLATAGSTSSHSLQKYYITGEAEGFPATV
Procedure, shortened: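 VM7Luc4E2 cells express endogenous full-length ER-alpha with an ERE-luciferase reporter and were hormone-deprived for 5 days. Compounds at 15 concentrations were added with 10.0nM ICI-182,780 for 22hr at 37C. Luminescence was read with ONE-Glo.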

[16] = qHTS assay to identify small molecule agonists of the TGF-beta/Smad signaling pathway (AID 1346859; active = well fitted activation curve with a large enough effect in the signal ratio in the repeat runs, not every such curve was filed as active; the % refers to the signal ratio; also: series mostly up to about 77 µM)
Procedure, shortened: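 SBE-bla HEK293T cells plated overnight, then compound exposure for 5 h at 37 C. Beta-lactamase reporter read with LiveBLAzer B/G FRET substrate after 2 h at room temperature, fluorescence at 405 nm excitation, 460/530 nm emission.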

[17] = qHTS assay to identify small molecule agonists or antagonists of the thyroid stimulating hormone receptor (TSHR) signaling pathway - wild type cell line counter screen (AID 1259384; calls by dose curve)
Procedure, shortened: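 Wild-type HEK293 cells were plated 18 h at 37 C/5% CO2, pin-dosed with compound plus Ro20-1724 medium, held 30 min at room temperature, then given cAMP-d2 and anti-cAMP-cryptate; fluorescence was read after 1 h. Fifteen concentrations, triplicate.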

[18] = molecular target: Thyrotropin receptor (Homo sapiens) (UniProt P16473); assay: qHTS assay to identify small molecule antagonists of the thyroid stimulating hormone receptor (TSHR) signaling pathway (AID 1259385; calls by dose curve; also: nearly all actives have a fitted effect of over 20% in size; also: potency is read from the fitted curve at half-maximal effect)
Sequence of Thyrotropin receptor (Homo sapiens) (P16473 whole entry, looked up): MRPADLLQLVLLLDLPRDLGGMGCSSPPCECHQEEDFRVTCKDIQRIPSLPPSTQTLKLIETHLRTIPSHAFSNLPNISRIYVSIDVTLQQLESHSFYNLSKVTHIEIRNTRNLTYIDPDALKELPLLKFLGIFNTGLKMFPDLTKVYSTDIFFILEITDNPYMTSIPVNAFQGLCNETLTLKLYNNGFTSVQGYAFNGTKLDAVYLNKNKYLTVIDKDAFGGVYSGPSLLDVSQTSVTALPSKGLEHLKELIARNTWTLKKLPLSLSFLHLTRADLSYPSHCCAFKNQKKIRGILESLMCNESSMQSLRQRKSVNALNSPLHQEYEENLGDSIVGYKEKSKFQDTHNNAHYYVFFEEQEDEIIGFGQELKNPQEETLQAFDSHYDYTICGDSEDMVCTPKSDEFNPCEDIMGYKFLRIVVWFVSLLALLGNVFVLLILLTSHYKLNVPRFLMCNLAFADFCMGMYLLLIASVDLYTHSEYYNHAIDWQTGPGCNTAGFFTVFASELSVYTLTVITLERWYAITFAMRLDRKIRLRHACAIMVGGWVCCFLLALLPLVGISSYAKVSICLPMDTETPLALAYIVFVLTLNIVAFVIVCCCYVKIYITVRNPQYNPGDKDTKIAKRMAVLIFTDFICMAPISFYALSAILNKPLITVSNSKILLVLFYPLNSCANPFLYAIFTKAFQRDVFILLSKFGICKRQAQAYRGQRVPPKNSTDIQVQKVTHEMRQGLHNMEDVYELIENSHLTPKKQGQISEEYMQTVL
Procedure, shortened: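 TSHR-HEK293 cells were plated and held 18 h at 37C/5% CO2, then given compound plus Ro20-1724 and stimulated with TSH at 1.5 ng/mL final. After 30 min at room temperature, cAMP was detected with cAMP-d2/anti-cAMP-cryptate (1 h) by fluorescence.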

Structure (SMILES)	Potency [1]	Potency [2]	Potency [3]	Potency [4]	Potency [5]	Potency [6]	Potency [7]	Potency [8]	Potency [9]	Potency [10]	Potency [11]	Potency [12]	Potency [13]	Potency [14]	Potency [15]	outcome [16]	outcome [17]	Potency [18]
COc1ccc(N)cc1N	inactive	7.08 µM (active) and 13.1 µM (active)	22.4 µM (active)	63.1 µM (active)	inactive	inactive	inactive	inactive	7.14 µM (active) and 21 µM (active)	7.14 µM (active) and 11.8 µM (active)	inactive	inactive	50.1 µM (active)	–	–	–	–	–
Nc1c(Oc2ccccc2)cc(O)c2c1C(=O)c1ccccc1C2=O	–	–	inactive	26.6 µM (active)	inactive	inactive	inactive	inactive	inactive	inactive	inactive	inactive	–	inactive	1.88 µM (active)	inactive	–	–
CCCCCCCCCCCCCCCC[n+]1ccccc1	25.5 µM (active) [middle of 4 runs]	–	29.8 µM (active) [middle of 4 runs]	71.7 µM (active) and 61.1 µM (active) and 60.3 µM (active)	inactive	–	50.8 µM (active) and 61.1 µM (active) and 60.3 µM (active)	50.8 µM (active) and 54.5 µM (active)	43.6 µM (active) [middle of 4 runs]	54.2 µM (active) [middle of 4 runs]	–	36.3 µM (active) and inactive	30.6 µM (active) [middle of 4 runs]	–	inactive	–	–	–
Fc1ccc(Oc2ccnc3cc(Cl)cc(Cl)c23)cc1	inactive	–	inactive	inactive	inactive	–	inactive	–	inactive	inactive	–	–	–	–	–	inactive	inactive	–
CC(C)(C)c1ccc(CSc2cnn(C(C)(C)C)c(=O)c2Cl)cc1	43.3 nM (active)	–	inactive	2.43 µM (active)	inactive	–	inactive	–	inactive	inactive	inactive	inactive	0.122 µM (active)	–	inactive	inactive	inactive	–
Nc1ccc([N+](=O)[O-])cc1Cl	–	inactive	inactive	–	inactive	54.5 µM (active)	inactive	–	inactive	inactive	–	–	–	inactive	inactive	inactive	–	inactive
O=[N+]([O-])c1c2ccccc2cc2ccccc12	–	–	–	–	–	–	27 µM (active)	–	–	inactive	inactive	inactive	–	–	–	–	inactive	–
c1ccc2cc3c(cc2c1)-c1cccc2cccc-3c12	–	inactive	inactive	–	–	–	inactive	inactive	inactive	inactive	–	–	inactive	inactive	inactive	–	inactive	inactive
COP(=O)(OC)SCn1c(=O)oc2cc(Cl)cnc21	–	–	inactive	inactive	inactive	–	inactive	inactive	–	inactive	–	–	30.6 µM (active)	inactive	inactive	inactive	inactive	–
ClC(Cl)=C(c1ccc(Cl)cc1)c1ccc(Cl)cc1	inactive	–	inactive	–	inactive	6.26 µM (active)	inactive	61.1 µM (active)	inactive	inactive	inactive	inactive	inactive	–	inactive	inactive	inactive	28 µM (active)
Oc1ccc(I)cc1	inactive	–	inactive	inactive	inactive	61.1 µM (active)	inactive	inactive	inactive	inactive	–	–	inactive	–	inactive	inactive	inactive	inactive
CC[C@H]1C[C@@H]2C[C@H]3c4[nH]c5ccc(OC)cc5c4CCN(C2)[C@@H]13	–	inactive	inactive	–	inactive	–	–	–	–	inactive	inactive	inactive	47.7 µM (active)	inactive	inactive	inactive	–	–
O=C(O)COc1nc(Cl)c(Cl)cc1Cl	inactive	–	inactive	inactive	–	–	–	27.9 µM (active)	inactive	–	inactive	inactive	inactive	–	inactive	–	inactive	–
CN(C)[C@@H]1C(=O)C(C(N)=O)=C(O)[C@@]2(O)C(=O)C3=C(O)c4c(O)ccc(Cl)c4[C@@](C)(O)[C@H]3C[C@@H]12	inactive	–	inactive	–	–	–	inactive	–	inactive	inactive	inactive	inactive	–	–	–	–	–	–
BrC(Br)C(Br)(Br)Br	–	–	inactive	inactive	inactive	inactive	inactive	inactive	inactive	inactive	34 µM (active)	inactive	inactive	–	inactive	inactive	inactive	inactive
